Screens from PubChem BioAssay.
SW480 rereplic = inducers of DNA re-replication in SW480 colon cancer cells | Potency, µM (titrated, usually from 46.1 µM), usual class: activators | SW480 DNA re-replication, Hoechst DNA content imaging, 48 h | AID 624297 | 340,000 compounds, 1.8% hits; further: nearly all actives have a fitted effect of over 55% in size
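Hoechst fluorescence of nuclei (405 nm excitation, 500-530 nm emission) measured by plate-scanning imager after 48 hr compound exposure at 37 C; re-replication scored as increased number of nuclei with elevated intensity.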
RORg inh = inhibitors of mouse ROR gamma transcriptional activity; Drosophila S2 Gal4-RORgamma UAS-luciferase reporter, 20 h; Potency, µM (highest dose often 53.6 µM), most hits filed as inhibitors; P51450; 310,000 compounds, 5.4% hits; further: nearly all actives have a fitted effect of over 60% in size
Target sequence (P51450 whole entry, looked up, the tested form may be a part): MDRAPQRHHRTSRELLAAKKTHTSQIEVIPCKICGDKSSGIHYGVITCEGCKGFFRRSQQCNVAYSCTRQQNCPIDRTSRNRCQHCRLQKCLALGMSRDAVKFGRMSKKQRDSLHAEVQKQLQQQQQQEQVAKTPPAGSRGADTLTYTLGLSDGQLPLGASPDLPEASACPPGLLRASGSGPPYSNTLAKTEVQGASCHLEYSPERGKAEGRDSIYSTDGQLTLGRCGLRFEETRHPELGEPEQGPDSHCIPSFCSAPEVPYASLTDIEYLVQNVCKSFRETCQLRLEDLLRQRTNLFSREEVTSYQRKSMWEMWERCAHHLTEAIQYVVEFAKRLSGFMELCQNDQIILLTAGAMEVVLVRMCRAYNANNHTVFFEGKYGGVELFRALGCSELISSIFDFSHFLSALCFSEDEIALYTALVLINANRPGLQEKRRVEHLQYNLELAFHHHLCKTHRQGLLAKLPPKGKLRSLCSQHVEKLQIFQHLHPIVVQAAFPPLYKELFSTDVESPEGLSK
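Luminescence from a UAS-regulated Photinus luciferase reporter in stably transfected Drosophila Schneider cells is measured; decreased signal marks ROR gamma inhibition. Fusion expression is induced by 700 uM copper sulfate for 20 hr.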
MCF10A rerep = DNA re-replication induction in MCF 10a cells | MCF 10A DNA re-replication, Hoechst nuclear intensity, 48 h | 350,000 compounds, 2.9% hits | Potency, µM (doses to about 46.1 µM), most hits filed as activators; further: nearly all actives have a fitted effect of over 50% in size
Giardia kill = kills Giardia lamblia; Giardia lamblia trophozoite viability; activity change, % at 7.66 µM, hits read low; AID 540267; 340,000 compounds, 0.15% hits; in the data active means activity change below about -80%; inconclusive means between about -30% and that limit;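 further: parasites exposed to compound for two days anaerobically before the ATP read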
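Killing of trophozoites was scored by loss of ATP luminescence after a 48 hrs anaerobic exposure to compounds at 37 deg C, using 100 cells per well.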
Chronic BCR inh = blocks chronic active B-cell receptor signaling; ABC-DLBCL IkBa-CBG/CBR reporter, luminescence ratio, 4 h; Potency, µM (top dose mostly 46.1 µM), most hits filed as inhibitors; 340,000 compounds, 0.05% hits; active means well fitted inhibition curve with a large enough effect in the signal ratio, with a control signal flat, not every such curve was filed as active; inconclusive means small, poorly fitted or top-dose-only effect, or effect the other way, or a change in a side signal; the % refers to the signal ratio
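TMD8 ABC-DLBCL cells carrying doxycycline-inducible green luciferase fused to IkappaBalpha plus unfused red luciferase were exposed to compounds (up to 46 uM) for 4 hrs at 37C. Activity came from the overlap-corrected green/red luminescence ratio.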
VP16 counter = inhibits Gal4-VP16 luciferase reporter, ROR gamma counter-screen; 310,000 compounds, 3.5% hits; Drosophila S2 Gal4-VP16 UAS-luciferase, luminescence, 20 h; AID 2546; Potency, µM (highest dose often 53.6 µM), usual class: inhibitors;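 further: Gal4-VP16 expression switched on by copper sulfate through the metallothionein promoter; nearly all actives have a fitted effect of over 50% in size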
Of the large screens only hits and unclear results are named; the others gave an inactive call. Compounds with a hit are over-represented: about 8.3% of the library has one in this group of screens. Unless noted, the call rests on the fitted dose curve; in most records, active means well fitted curve in the direction sought with a large enough effect; inconclusive means small, poorly fitted or top-dose-only effect, or another doubt; inactive means no such curve, though single readings can be large; an effect the other way counts as inactive or inconclusive.

Cc1ccc(C)c(S(=O)(=O)N2CCN(C(=O)c3ccccc3Cc3ccccc3)CC2)c1	none (no result: RORg inh, VP16 counter)
COc1ccc(CCn2c(-c3ccc(Cl)cc3)n[nH]c2=S)cc1OC	RORg inh 1.6µM, VP16 counter inconclusive
COc1cc(C(C[N+](=O)[O-])c2c(N)n(C)c(=O)n(C)c2=O)ccc1O (centres undefined)	SW480 rereplic inconclusive, RORg inh 14.1µM, MCF10A rerep 18.4µM, Chronic BCR inh inconclusive
O=C(Nc1ccc(S(=O)(=O)NC2=NCCCCC2)cc1)c1ccc([N+](=O)[O-])s1	SW480 rereplic 13µM, MCF10A rerep inconclusive (no result: RORg inh, VP16 counter)
O=C(CNC(=S)N(Cc1ccccc1)Cc1ccccc1F)NCCc1ccccc1	RORg inh 13µM, MCF10A rerep inconclusive
COc1ccc(NC(C)=O)cc1NC(=O)c1cccc(S(=O)(=O)N2CCc3ccccc32)c1	none (no result: RORg inh, VP16 counter)
CCC(=O)NC(=S)Nc1cccc(Cl)c1N1CCCCC1	SW480 rereplic 11µM, RORg inh 4.5µM, MCF10A rerep inconclusive, Chronic BCR inh inconclusive, VP16 counter 5µM
CCOC(=O)C1=C(COC(=O)/C=C/c2cccc(OC)c2OC)NC(=O)NC1C (centres undefined)	Chronic BCR inh inconclusive (no result: RORg inh, VP16 counter)
COc1ccc(-c2cnnc(N/N=C/c3ccc(O)c(OC)c3)n2)cc1	SW480 rereplic 16.4µM, MCF10A rerep 14.6µM, Chronic BCR inh inconclusive
CCCCn1c(N)c(N(C)C(=O)c2cccc(-n3cnnn3)c2)c(=O)[nH]c1=O	none (no result: RORg inh, VP16 counter)
COc1cc2c(cc1OC)C1C(=O)c3ccc4c(c3OC1CO2)C=CC(C)(C)O4 (centres undefined)	RORg inh inconclusive, VP16 counter 0.126µM (no result: SW480 rereplic, MCF10A rerep, Giardia kill, Chronic BCR inh)
CCOc1ccccc1-c1nnc2n1N=C(c1ccccc1OC)CS2	RORg inh inconclusive (no result: SW480 rereplic, MCF10A rerep, Giardia kill, Chronic BCR inh)
CC(=O)N(C1=C(N)C(=O)c2ccccc2C1=O)C(C)C	SW480 rereplic inconclusive, RORg inh 11µM
CCn1c(O)c(/C=C2\C=NN=C2c2ccccc2)sc1=S	none
CCC(=O)NC(c1cc(Cl)c2cccnc2c1O)C(C)C (centres undefined)	SW480 rereplic 0.23µM (no result: RORg inh, VP16 counter)
O=C(O)c1ccc(-c2ccc(/C=C3\NC(=O)N(Cc4ccc(Cl)cc4)C3=O)o2)cc1Cl	SW480 rereplic 7.31µM, MCF10A rerep 11.2µM
COc1ccc(NC(=O)c2nc[nH]c2C(=O)N[C@@H](C)c2ccccc2)cc1	RORg inh 6.31µM, MCF10A rerep inconclusive, VP16 counter 8.91µM
O=C(O)c1cc(Cl)c(Cl)cc1C(=O)N1CCCC1	Giardia kill -91 (no result: VP16 counter)
Cc1cccc(C2=NN(c3ccccc3)[C@@H](C(=O)N3CCOC3=O)[C@@H]2c2ccc(F)cc2)c1	SW480 rereplic inconclusive, MCF10A rerep inconclusive, Giardia kill inconclusive
CC(C)CN(C(=O)/C=C/c1nc2ccccc2s1)C1CCS(=O)(=O)C1 (centres undefined)	none (no result: RORg inh, VP16 counter)
CC(=O)c1cccc(NC(=O)c2nc3ccccc3nc2N2CCCCC2)c1	none (no result: SW480 rereplic, RORg inh, MCF10A rerep, Giardia kill, VP16 counter)
COc1cc2c(Cc3c4c5c(cc(OC)c(OC)c5c5c(OC)c(OC)ccc35)CCN4C)c3c4c(cc(OC)c(OC)c4c2cc1OC)CCN3C	none (no result: SW480 rereplic, MCF10A rerep, Giardia kill, Chronic BCR inh)
COc1cc(C(C[N+](=O)[O-])c2c(C)[nH]c3ccccc23)ccc1O (centres undefined)	none
COc1ccc(C(=O)C2CCCN(C(=O)c3cccc(Cl)c3F)C2)cc1OC (centres undefined)	none
CC1C2(C)OC(=N)C(C#N)(C(C)O2)C1(C#N)C#N (centres undefined)	SW480 rereplic 1.3µM, MCF10A rerep inconclusive
CC1CN(c2ncc(/C=N/NC(=O)c3ccccc3O)s2)CC(C)O1 (centres undefined)	RORg inh 0.35µM, Chronic BCR inh inconclusive, VP16 counter 1.3µM
CCOC(=O)/C(C)=N/NC(=O)c1ccc([N+](=O)[O-])cc1	none
CC(=O)Nc1ccc(OS(=O)(=O)c2ccc(C(C)(C)C)cc2)cc1	none (no result: SW480 rereplic, MCF10A rerep, Giardia kill)
CC(C)C[C@@H](CN1C(=O)C(=O)NC[C@@H]1CC(C)C)NC(=O)Cc1ccccc1	none (no result: RORg inh, VP16 counter)
Cc1cccc(N=Nc2c(C)nn(-c3ccccc3)c2N)c1C	RORg inh 2.51µM, MCF10A rerep inconclusive, Chronic BCR inh inconclusive, VP16 counter inconclusive (no result: SW480 rereplic)
O=C(NCc1cccnc1)c1ccc(S(=O)(=O)N2CCCCCC2)cc1	MCF10A rerep inconclusive
O=C(CCc1ccccc1)NCCSCc1c(F)cccc1Cl	RORg inh inconclusive, VP16 counter 7.94µM
O=C(N/N=C/c1cn(-c2cccs2)nc1-c1ccccc1)c1ccccc1O	SW480 rereplic inconclusive, RORg inh 0.028µM, MCF10A rerep 15µM, Chronic BCR inh inconclusive, VP16 counter inconclusive
COc1ccc(NC(=O)c2ccc(S(=O)(=O)N3CC(C)OC(C)C3)cc2)cc1 (centres undefined)	none (no result: RORg inh, VP16 counter)
CC(C)(C)c1ccc(C2=CSC3=NCCN23)cc1	SW480 rereplic inconclusive, RORg inh 10µM, MCF10A rerep inconclusive
O=C(O)c1cc(Cl)c(Cl)cc1C(=O)N1CCOCC1	none
Cn1nccc1-c1cc(Cl)cc(Cl)c1O	RORg inh inconclusive, Chronic BCR inh inconclusive, VP16 counter 31.6µM
CCNc1nc(=S)nc(NC(C)C)[nH]1	RORg inh 10µM, VP16 counter 12.6µM
Cc1cc(C)c(C#N)c(SCC(=O)c2ccccc2)n1	SW480 rereplic inconclusive, MCF10A rerep inconclusive
COc1cc(C2C3C(=O)N(c4ccccc4)C(=O)C3ON2c2ccccc2)cc(OC)c1OC (centres undefined)	none
Cc1noc(C)c1COc1ccc(CC(=O)NCc2ccccc2)cc1	SW480 rereplic inconclusive, MCF10A rerep 5.8µM, Chronic BCR inh inconclusive
COc1ccc2nc(NC(=O)c3ccc4ncsc4c3)sc2c1	SW480 rereplic inconclusive, MCF10A rerep 15µM, Chronic BCR inh inconclusive
CN(C(=O)CN1C(=O)S/C(=C\c2cccc(Cl)c2)C1=O)C1CCS(=O)(=O)C1 (centres undefined)	MCF10A rerep 23.1µM, Chronic BCR inh inconclusive
NNC(=O)c1sc2nc(N3CCOCC3)c3c(c2c1N)CCCC3	SW480 rereplic 16µM, MCF10A rerep 21µM
Cc1ccc(CCc2nnc(SCC(=O)Nc3ccccc3Cl)n2-c2ccccc2)o1	SW480 rereplic inconclusive, RORg inh inconclusive, MCF10A rerep inconclusive, Chronic BCR inh inconclusive
O=C(NNC(=S)NCc1ccc(Cl)cc1)c1ccc(Br)o1	Chronic BCR inh inconclusive
O=c1c(Cl)c(NCC2CCCO2)cnn1C12CC3CC(CC(C3)C1)C2 (centres undefined)	Chronic BCR inh inconclusive
